PostGolgi ctrl: inhibits growth of the yeast control strain; inhibition, % at 10 µM; AID 738; efflux-deficient yeast background strain, growth absorbance A615, 16 h; 5% of 98,000 active
Cav32 inh: inhibitors of human Cav3.2 T-type calcium channel; B-score at 10 µM; O95180; 4% of 100,000 active; Cav3.2-expressing cells, Fluo-4 calcium fluorescence FDSS; stronger effect = lower value;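 active = single-dose well whose peak fluorescence ratio is a statistical outlier from its plate by either plate-standardised score or position-corrected B-score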
PTK2B oligo ant: blocks oligomerization of human Pyk2 in cells; Q14289; Q293 cells, Pyk2 FERM NanoBiT luminescence; stronger effect = lower value; z-score (the deposit names both 25 µM and 10 µM); 0.83% of 99,000 active; AID 1347419;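 active = Z-score of -3 or lower, scaled per plate to the spread of control and sample wells; inactive = z-score above -3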;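 note: negative z-score means lost luminescence so less FERM oligomerization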
PostGolgi yeast: growth inhibition of a yeast mutant, post-Golgi transport screen. post-Golgi transport phenotypic cell assay. inhibition, % at 10 µM. 0.9% of 98,000 active;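 note: yeast cells grown in 1536-well plates; yeast grown about 18 h at 30C before absorbance read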
* = called active by the depositor. A selection: hits, their analogues and other compounds. The true share with any hit is near 8%. Cut-off read from the data, not from the text of the source, unless noted: active = inhibition above about 30%; inactive = the rest.

What do the screens show for `COc1ccc(-c2[nH]c(-c3ccc(C(=O)O)cc3)nc2-c2ccccc2)cc1`?
PostGolgi ctrl: 29; Cav32 inh: 1.4; PTK2B oligo ant: -1.4; PostGolgi yeast: -3

How did CCCCn1c(SCC(=O)NCc2ccccc2)nc2ccc(N3CCOCC3)cc2c1=O do in these assays?
PostGolgi ctrl: 35*; Cav32 inh: -0.19; PTK2B oligo ant: -0.96; PostGolgi yeast: -5

How did CCn1c(SCCC(=O)Nc2ccccc2)nnc1-c1ccc(OC)cc1 do in these assays?
PostGolgi ctrl: 3; Cav32 inh: 1.1; PTK2B oligo ant: 1.5; PostGolgi yeast: 2

How did Clc1ccccc1CSc1nnc(-c2ccccn2)n1Cc1ccco1 do in these assays?
PostGolgi ctrl: 13; Cav32 inh: -3.1; PTK2B oligo ant: -2.5; PostGolgi yeast: 0

Results for Cc1cc(C(=O)N2CC(C)CC(C)C2)n(-c2ccccc2)n1 (stereo not given) ?
PostGolgi ctrl: 32*; Cav32 inh: -0.075; PostGolgi yeast: -1

Results for c1ccc(Cn2nnc3c(NCC4CCCO4)ncnc32)cc1 (stereo not given) ?
PostGolgi ctrl: 21; Cav32 inh: -0.014; PTK2B oligo ant: 1.7; PostGolgi yeast: 0

How did O=C(CSc1ncn[nH]1)Nc1ccc(Br)cc1F do in these assays?
PostGolgi ctrl: -2; Cav32 inh: 0.17; PTK2B oligo ant: 0.65; PostGolgi yeast: -7

How did CC(C)c1ccccc1-n1c(SCC(=O)N2CCN(c3ccccc3)CC2)nnc1-c1cccnc1 do in these assays?
PostGolgi ctrl: 24; Cav32 inh: -4.4*; PTK2B oligo ant: -1.2; PostGolgi yeast: 15

Results for CC(C)CCOc1ccc(C(=O)CCNC(C)C(=O)O)cc1 (stereo not given) ?
PostGolgi ctrl: 12; PostGolgi yeast: 2

What do the screens show for `N#Cc1nc(-c2cccs2)oc1N1CCN(Cc2ccccc2)CC1`?
PostGolgi ctrl: 14; Cav32 inh: -0.82; PTK2B oligo ant: -0.15; PostGolgi yeast: 2

What do the screens show for `COc1cc2c(cc1OC)C(c1cccc([N+](=O)[O-])c1)N(C(=O)c1ccc(F)cc1)CC2` (stereo not given)?
PostGolgi ctrl: 25; Cav32 inh: -5.3*; PTK2B oligo ant: -0.97; PostGolgi yeast: 0

Results for [O-]/[N+](=C\c1ccncc1)c1ccccc1 ?
PostGolgi ctrl: 10; PTK2B oligo ant: 0.7; PostGolgi yeast: 6

What do the screens show for `CCCCn1c(SCC(=O)Nc2cc(NC(=O)c3ccco3)ccc2C)nc2ccccc2c1=O`?
PostGolgi ctrl: 9; Cav32 inh: -2.4; PTK2B oligo ant: -1.7; PostGolgi yeast: -6

Results for Cc1ccc(SCCNC(=S)Nc2ccc(C)c(C)c2)cc1 ?
PostGolgi ctrl: 16; Cav32 inh: -4.4*; PTK2B oligo ant: -0.28; PostGolgi yeast: 2

What do the screens show for `C/C(Sc1nnc(Cc2ccccc2)o1)=C(/O)c1ccccc1`?
PostGolgi ctrl: 3; Cav32 inh: -0.26; PTK2B oligo ant: -0.26; PostGolgi yeast: 0

What do the screens show for `Cc1csc(Sc2ccc([N+](=O)[O-])cc2C(=O)OCC(=O)NC(=O)NC(C)(C)C)n1`?
PostGolgi ctrl: 7; PTK2B oligo ant: -1.1; PostGolgi yeast: 2

How did CCC(C)(C(=O)NC1CCCC1)N(Cc1ccco1)C(=O)Cc1cccs1 (stereo not given) do in these assays?
PostGolgi ctrl: 4; Cav32 inh: -0.78; PTK2B oligo ant: -0.42; PostGolgi yeast: -4

How did COc1ccc(COC(=O)NC2CCN(S(=O)(=O)c3ccc(OC)cc3)CC2)cc1 do in these assays?
PostGolgi ctrl: 4; Cav32 inh: -2.1; PTK2B oligo ant: -1.3; PostGolgi yeast: -3

What do the screens show for `CCCCC(NC(=O)c1ccccc1)C(=O)OCC(=O)N1c2ccccc2Sc2ccccc21` (stereo not given)?
PostGolgi ctrl: 12; Cav32 inh: -7.2*; PTK2B oligo ant: -0.9; PostGolgi yeast: 0

What do the screens show for `c1ccc(Nc2nc(-c3cccs3)cs2)nc1`?
PostGolgi ctrl: 31*; Cav32 inh: -5*; PTK2B oligo ant: -0.12; PostGolgi yeast: -8

What do the screens show for `O=C(Nc1ccc(Cc2ccncc2)cc1)c1ccc(Cl)c([N+](=O)[O-])c1`?
PostGolgi ctrl: 78*; Cav32 inh: -8.7*; PTK2B oligo ant: -0.23; PostGolgi yeast: 67*

What do the screens show for `O=S(=O)(c1ccccc1)c1cnc(-c2cccnc2)nc1-c1ccc(Cl)cc1Cl`?
PostGolgi ctrl: 24; PTK2B oligo ant: -1.7; PostGolgi yeast: -6

Results for CC(C)OC(=O)c1nnn(-c2nonc2N)c1CN1CCc2ccccc2C1 ?
PostGolgi ctrl: 47*; Cav32 inh: -1.9; PTK2B oligo ant: 0.22; PostGolgi yeast: 1

What do the screens show for `O=C(Nc1nnc(C2CC2)o1)c1ccc(S(=O)(=O)N2CCCc3ccccc32)cc1`?
PostGolgi ctrl: 3; PostGolgi yeast: 33*

Results for Cc1ccccc1CSCCNC(=O)CN(c1ccc2c(c1)OCO2)S(C)(=O)=O ?
PostGolgi ctrl: 5; Cav32 inh: -4.3*; PTK2B oligo ant: 1.6; PostGolgi yeast: -5

Screens deposited in PubChem BioAssay by several laboratories.
